CHX counter = Cycloheximide Counterscreen for Small Molecule Inhibitors of Shiga Toxin | 300,000 compounds, 12% hits | max response, % | cell reporter, cycloheximide protein synthesis inhibition counterscreen; in the data active = max response mostly above about 13%, no sharp cut-off; inactive = mostly below about 14%; also: read at 38.3 µM for the half of the compounds with a filed dose; 0% is about no effect
Pf growth 96h = Primary qHTS for delayed death inhibitors of the malarial parasite plastid, 96 hour incubation; P. falciparum luciferase reporter growth, 96 h; Potency, µM (highest dose often 28.7 µM), for inactives: top-dose activity change, negative = inhibition, actives largely listed as inhibitors; 320,000 compounds, 6.9% hits; AID 504834, 2011; also: potency is read from the fitted curve at half-maximal effect; % is scaled to controls: 0 for no effect and ±100 for the full control effect
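Cell-based qHTS: luciferase-tagged P. falciparum in erythrocytes (2% hematocrit, 0.05% parasitemia final) incubated with compounds for 96 hours, 37 C, 5% CO2; luciferase detection reagent then added and luminescence measured.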
HCMV inh = qHTS Assay for inhibitors of the human cytomegalovirus (HCMV). HFF cells, HCMV-luciferase reporter, 72 h; hits give low values. activity change, negative = inhibition, % at 57.5 µM. 410,000 compounds, 4.5% hits. AID 1259415, 2018; in the data active = activity change below about -60%; inconclusive = no clear call, values can overlap the other calls; inactive = above about -39%; also: % is scaled to controls: 0 for no effect and ±100 for the full control effect
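Human foreskin fibroblasts infected with luciferase-reporter HCMV at MOI 1 PFU/cell, compounds at two doses. Luciferase measured 72 h post infection; normalized to buffer-only basal and Salinomycin (10uM) controls.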
Shiga toxin inh = A qHTS for Small Molecule Inhibitors of Shiga Toxin | Vero cells, Shiga toxin protein synthesis inhibition reporter | inhibition, % at 38.7 µM | 290,000 compounds, 9.2% hits | AID 2315, 2010; in the data active = inhibition mostly above about 28%, no sharp cut-off; inactive = mostly below about 43%; also: 0% is about no effect
Pf growth 48h = Primary qHTS for delayed death inhibitors of the malarial parasite plastid, 48 hour incubation | AID 504832, 2011 | 310,000 compounds, 5.9% hits | P. falciparum luciferase growth in erythrocytes, 48 h | Potency, µM (top dose mostly 28.7 µM), inactives show top-dose activity change, negative = inhibition, hits mostly inhibitors; also: potency is read from the fitted curve at half-maximal effect; % is scaled to controls: 0 for no effect and ±100 for the full control effect
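Luminescence readout; reporter = integrated firefly luciferase in P. falciparum. RBC culture at 2% hematocrit, 0.1% parasitemia final, 37 C/5% CO2; decreased signal taken as growth inhibition.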
HCV inh = qHTS Assay for Inhibitors of Hepatitis C Virus (HCV); Huh7.5.1 HCVcc-Cre infection, luciferase reporter, 44 h; Potency, µM (top dose mostly 41.8 µM), without a hit: at the top dose activity change, negative = inhibition, actives largely listed as inhibitors; 340,000 compounds, 3.4% hits; also: potency is read from the fitted curve at half-maximal effect; % is scaled to controls: 0 for no effect and ±100 for the full control effect
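Antiviral activity was scored by luciferase reporter output from cells infected with HCVcc-Cre (~0.5 moi) in presence of compound, 44 h infection period, cells seeded 1,000/well 4 h prior.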
* hit, by the source's call; i = inactive; ? = inconclusive; . = not tested or not shown; [ ] = dose if it differs, or a comment. Most compounds without a hit are left out; they make up all but 21% or so of the library. Unless noted, calls follow the shape of the dose curve; as a rule, active = well fitted inhibition curve with a large enough effect; inconclusive = small, poorly fitted or top-dose-only effect, or another doubt; inactive = no such curve, though single readings can be large or run the other way.

SMILES | CHX counter | Pf growth 96h | HCMV inh | Shiga toxin inh | Pf growth 48h | HCV inh
O=Cc1ccccc1OCCOc1ccccc1C=O | 34* | 22% | ? | 52* | -5% | ?
COCCCC1CCN(C(=O)C2CCC(=O)N(CCc3cccc(F)c3)C2)CC1 (centres undefined) | -3 | -7% | 27 | -1 | -15% | 3%
O=S(=O)(c1cc(O)ccc1O)c1cccc2c(S(=O)(=O)c3cc(O)ccc3O)cccc12 | . | 13µM* | -22 | . | 10µM* | 10µM*
CC1(C(=O)OCC(=O)Nc2ccccc2Cl)CC1(Cl)Cl (centres undefined) | 18* | 14% | -18 | 62* | -22% | -2%
CCOc1ccc(NC(=O)CC2C(=O)N(c3cccc(C)c3)C(=O)N2Cc2cccnc2)cc1 (centres undefined) | . | . | -24 | . | . | .
O=[N+]([O-])c1cc(Cl)c2cccnc2c1O | 1 | -27% | -74* | -21 | -6% | 12%
COC(=O)CCC(=O)NC(=S)Nc1cc(Cl)ccc1Cl | -3 | 33% | 0 | -17 | 0% | ?
O=C(NCC(=O)N1CCCC(C(F)(F)F)C1)c1ccc2ccccc2c1 (centres undefined) | . | 37% | -3 | . | 1% | 19%
CCOc1c(CC2C(=O)Nc3ccc(Br)cc32)cccc1OC (centres undefined) | . | . | -20 | . | . | .
O=C(CN1CCN(Cc2ccc(F)cc2)C1=O)NCc1ccc(F)cc1 | . | . | 9 | . | . | .
O=c1oc2ccccc2cc1-c1csc(Cc2nc(-c3ccc(Br)cc3)cs2)n1 | 7 | 27% | -99* | 4 | 7% | ?
CC1=C(C#N)C(=O)N(C2CCS(=O)(=O)C2)C(=O)/C1=C\c1ccc(C)o1 (centres undefined) | -1 | 46% | . | -14 | 59% | .
Cc1noc2nc(C(=O)O)nc(N3CCCCC3)c12 | . | . | -16 | . | . | .
Cc1cc(=O)oc2c3c(cc(OCC(=O)NCC(=O)O)c12)OC(C)(C)CC3 | 6 | 11% | 0 | 11 | -7% | -9%
CCc1ccc(S(=O)(=O)c2cn(C)c3cc(N4CCOCC4)c(F)cc3c2=O)cc1 | . | . | -2 | . | . | .
O=C(CSc1ccc(-c2ccc(Cl)cc2)nn1)NC1CCCC1 | -2 | 4% | -21 | -11 | 7% | 0%
O=C(CCCC(=O)N1CCCC1)N1CCCC1 | 19 | 12% | 61 | 27* | . | 22%
Cc1ccc(NC(=O)/C=C2\NC(=O)CS2)cc1 | 45* | 59% | 65 | 62* | 9% | 12%
COc1ccc(-c2ccc(=O)n(Cc3c(F)cccc3Cl)n2)cc1 | 23* | -22% | -25 | 48* | 12% | ?
Cc1cc(Cl)ccc1OC(C)C(=O)Nc1cccc(S(=O)(=O)N2CCOCC2)c1 (centres undefined) | . | . | -30 | . | . | .
Cc1cccc(C)c1OCC(=O)NCc1nnc(SCC(=O)NC2CCCCC2)n1C | -2 | 27% | 9 | -5 | 12µM* | -1%
CSCCC(NC(=O)c1ccccc1)C(=O)NCCCn1nc(C)cc1C (centres undefined) | . | -9% | -13 | . | 12% | 11%
CCOC(=O)C1=C(c2ccccc2)Nc2ncnn2C1c1cccc(OC)c1OC (centres undefined) | 0 | 1.9µM* | 24 | -13 | ? | -6%
C=CCc1cc(Cl)ccc1OCCOCCNC(C)(C)C | -2 | 3% | -71* | -8 | 13µM* | ?
COc1cccc(NC(=O)COC(=O)c2nc3nccc(C)n3n2)c1 | 13* | ? | 18 | 22 | 34% | 19%
SMILES | CHX counter | Pf growth 96h | HCMV inh | Shiga toxin inh | Pf growth 48h | HCV inh
CC(=O)N(C)c1ccc(NC(=O)Cc2cccs2)cc1 | 18* | -26% | 177 | . | 29% | 14%
Cc1cccc(C)c1NC(=O)C1CCCN1S(=O)(=O)c1cccc2nsnc12 (centres undefined) | . | . | 25 | . | . | .
Cc1ccsc1/C=N/NC(=O)c1ccco1 | 24* | 32% | -5 | 46* | 25% | 16%
O=C1c2ccccc2C(=O)C1(CO)c1ccc(OC(F)F)cc1 | 53* | 126% | 0 | 27* | 12µM* | ?
O=C(COc1cccnc1[N+](=O)[O-])NCc1ccccc1 | -1 | 51% | 37 | -13 | 9% | 4%
NCCCCCN | -2 | . | . | -6 | . | .
COCCNC(=S)NNc1cccc(C(=O)O)c1 | 18 | 79% | -3 | 66* | 21% | 10%
Cc1ccccc1OCC(=O)Nc1c(C)ccc2nsnc12 | . | . | -17 | . | . | .
CN(C)CCCNC(=S)/N=c1\sccn1Cc1ccccc1Cl | -5 | ? | -14 | -6 | ? | 9%
COc1ccc(C(=O)N/C(=C\c2cn(S(=O)(=O)N(C)C)c3ccccc23)C(=O)NCCCN2CCOCC2)cc1 | -3 | 0% | 30 | -9 | ? | 4%
CC(C)(C)C1CCc2sc(-c3nnc(CCl)o3)cc2C1 (centres undefined) | 32* | ? | -12 | 72* | 13µM* | -7%
Cn1nnnc1NN=Cc1ccccc1 | . | . | -32 | . | . | .
CCC(C)C(=O)O[C@@H]1[C@H](OC(C)=O)c2c(ccc3ccc(=O)oc23)OC1(C)C (some centres undefined) | . | . | -33 | . | . | .
CCCOc1cccc(C(=O)NC(=S)Nc2ccc(N3CCN(C)CC3)cc2)c1 | 7 | -1% | 16 | 13 | ? | ?
CS(=O)(=O)CCC(C(=O)Nc1ccc2c(c1)OCO2)N1Cc2ccccc2C1=O (centres undefined) | 20* | -20% | -13 | 23 | 36% | 9%
Cc1c(Cl)cccc1-n1c(SCC(=O)N2CCC(C(=O)O)CC2)nnc1-c1ccncc1 | -2 | 11% | -10 | 12 | ? | 8%
O=C(Cn1cnc2c(oc3nc4c(cc32)CCCC4)c1=O)Nc1cccc(Cl)c1 | 12 | ? | 34 | -2 | -17% | 25µM*
COc1cc(NC(=S)NC(C)=O)ccc1NC(=O)C(C)C | 25* | 32% | 28 | 61* | 45% | ?
COc1ccc(-c2ccc([C@H]3[C@H]4C=CC[C@@H](C)[C@@H]4C(=O)N3Cc3ccccc3)c(F)c2)cc1 | -5 | ? | 26 | 2 | 12µM* | ?
CCOc1ccc(NC(=O)Cn2c(=O)n(Cc3ccc4c(c3)OCO4)c(=O)c3ccc(C(=O)NC4CCCCC4)cc32)cc1 | . | . | 0 | . | . | .
O=C(Nc1nc2c(s1)CCCC2)c1nn(Cc2ccccc2)c(=O)c2ccccc12 | -2 | ? | -19 | 10 | ? | -5%
CCn1cc(C(=O)NCCCN(CC(C)C)CC(C)C)c(=O)c2cc(S(=O)(=O)N(C)C3CCCCC3)ccc21 | 13 | ? | 28 | -4 | ? | 9%

High-throughput results (PubChem BioAssay)
